In PubChem BioAssay AID652071 (NMMLSC, 2013):
Calls of active or inactive are those of the source. How the calls were made is not given here.

Experiment: yeast cytosolic pH changes via V-ATPase – S. cerevisiae, pHLuorin, powder set 4, dose response (AID 652071)
Conditions: S. cerevisiae pHLuorin cytosolic pH fluorescence; series mostly up to 100 µM
In the case of Cc1ccnc(C(=O)Nc2ccccc2N2CCN(C)CC2)c1, the outcome was “inactive”.
For CC(=O)N1CCN(c2ccccc2NC(=O)c2cccc(C(N)=O)c2)CC1, the outcome was “inactive”.
For O=C(Nc1ccccc1N1CCCCC1)c1cccc(Cl)n1, the outcome was “inactive”.
For CC(=O)N1CCN(c2ccccc2NC(=O)c2cc(C)ccn2)CC1, the outcome was “inactive”.
For CC(=O)N1CCN(c2ccccc2NC(=O)c2cccc(Cl)n2)CC1, the outcome was “inactive”.
In the case of CN(C)Cc1ccc(C(=O)Nc2ccccc2N2CCCCC2)o1, the outcome was “inactive”.
For O=C(c1occc1-c1ccccc1)N1CCN(c2nc3ccc(F)cc3s2)CC1, the outcome was “inactive”.
For O=C(Nc1ccccc1N1CCCCC1)c1cncc(Cl)n1, the outcome was “inactive”.
For CC(=O)N1CCN(c2ccccc2NC(=O)c2cccc(C#N)c2)CC1, the outcome was “inactive”.
In the case of Cc1cncc(C(=O)Nc2ccccc2N2CCN(C)CC2)n1, the outcome was “inactive”.
In the case of Cc1cccc(C(=O)Nc2ccccc2N2CCCCC2)n1, the outcome was “inactive”.
With COCc1cccc(C(=O)Nc2ccccc2N2CCN(C(C)=O)CC2)c1 the outcome was “inactive”.
With COCc1ccc(C(=O)Nc2ccccc2N2CCN(C(C)=O)CC2)o1 the outcome was “inactive”.
In the case of CS(=O)(=O)c1cccc(C(=O)Nc2ccccc2N2CCCCC2)c1, the outcome was “inactive”.
With CC(=O)N1CCN(c2ccccc2NC(=O)c2ccc(C)o2)CC1 the outcome was “inactive”.
With O=C(Nc1ccccc1N1CCOCC1)c1ccc(Cl)o1 the outcome was “inactive”.
In the case of CC(=O)N1CCN(c2ccccc2NC(=O)c2ccc(C(F)(F)F)o2)CC1, the outcome was “inactive”.
In the case of CN1CCN(c2ccccc2NC(=O)c2ccc(S(C)(=O)=O)o2)CC1, the outcome was “inactive”.
In the case of COCc1cccc(C(=O)Nc2ccccc2N2CCCCC2)c1, the outcome was “inactive”.
